Screening data (PubChem)
ALOX12 inh – inhibitors of human 12S-lipoxygenase ALOX12; P18054; purified 12hLO, xylenol orange hydroperoxide absorbance; Potency, µM (titrated, usually from 108 µM), for inactives: top-dose activity change, negative = inhibition, hits mostly inhibitors; 580,000 tested, 1.1% active; note: potency is the fitted concentration of half-maximal effect
Target sequence (P18054 whole entry, looked up): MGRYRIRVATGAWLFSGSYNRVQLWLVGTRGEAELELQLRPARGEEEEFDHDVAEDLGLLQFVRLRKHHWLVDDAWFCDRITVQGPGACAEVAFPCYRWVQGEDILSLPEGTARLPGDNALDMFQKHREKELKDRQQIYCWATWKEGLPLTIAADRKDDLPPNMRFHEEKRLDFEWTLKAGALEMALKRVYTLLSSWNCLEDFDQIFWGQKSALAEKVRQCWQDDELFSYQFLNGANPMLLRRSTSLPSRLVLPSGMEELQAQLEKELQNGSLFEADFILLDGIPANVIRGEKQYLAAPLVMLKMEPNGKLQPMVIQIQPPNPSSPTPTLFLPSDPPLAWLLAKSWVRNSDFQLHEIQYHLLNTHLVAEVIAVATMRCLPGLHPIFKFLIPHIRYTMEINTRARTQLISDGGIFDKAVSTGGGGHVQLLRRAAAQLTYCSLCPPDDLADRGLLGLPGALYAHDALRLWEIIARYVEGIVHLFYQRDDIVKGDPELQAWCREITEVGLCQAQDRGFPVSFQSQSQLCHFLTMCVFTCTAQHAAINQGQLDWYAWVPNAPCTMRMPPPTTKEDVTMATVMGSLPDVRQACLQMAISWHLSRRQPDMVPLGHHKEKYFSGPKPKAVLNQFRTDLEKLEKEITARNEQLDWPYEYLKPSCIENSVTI
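Hydroperoxide product was detected by ferrous iron/xylenol orange as the 573 to 405 nm absorbance ratio. Arachidonic acid at 40 uM (final) was turned over for 30 min at room temperature by 150 nM human 12hLO, pH 7.0 Hepes buffer, after 15 min compound preincubation.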
HT1080 IDH1KD tx – toxicity to HT-1080 IDH1 knockdown cells (counter line). HT-1080 IDH1 knockdown viability, ATP luminescence, 48 h. Potency, µM (series often up to 46.1 µM), for the others: top-dose activity, negative = toxicity, most hits filed as cytotoxic. 360,000 tested, 2% active. AID 686971;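 note: potency is the fitted concentration of half-maximal effect; 0% = DMSO wells and -100% = cell-free medium wells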
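Knockdown cells (IDH1KD HT-1080) received compounds 2 h after plating at 750 cells/well and were kept 48 h at 37 °C in 5% FBS RPMI. A CellTiter-Glo luminescence read gave % activity for curve fitting.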
TDP1 cell noCPT – qHTS for Inhibitors of human tyrosyl-DNA phosphodiesterase 1 (TDP1): qHTS in cells in absence of CPT | DT40 Tdp1-/- hTDP1 cells, no CPT, ATP luminescence, 48 h | Potency, µM (highest dose often 46.2 µM), without a hit: at the highest dose activity change, negative = growth inhibition, usual class: inhibitors | 420,000 tested, 15% active; note: potency is the fitted concentration of half-maximal effect; nearly all actives have a fitted effect of over 55% in size
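Luminescent ATP content (CellTiter-Glo) served as the growth readout. Knockout chicken DT40 cells expressing human TDP1 were exposed to compounds without camptothecin for a minimum 48 hr at 37 °C.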
HT1080NT lethal – kills 2HG-producing HT-1080-NT fibrosarcoma cells; Potency, µM (highest dose often 46.1 µM), for inactives: at the highest dose activity, negative = less viability, actives largely listed as cytotoxic; AID 686970; HT-1080-NT fibrosarcoma viability, CellTiter-Glo ATP luminescence, 48 h; 360,000 tested, 1.6% active;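 note: NT is the 2HG producing partner of a matched IDH1 knockdown line; potency is the fitted concentration of half-maximal effect; 0% = DMSO-treated cells and -100% = media-only wells without cells; nearly all actives have a fitted effect of over 55% in size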
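A 48-hour cytotoxicity screen used HT-1080-NT cells plated 2 hours before compound delivery. ATP-based CellTiter-Glo luminescence measured viability, normalized to DMSO and no-cell controls.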
IL1B secr inh – blocks inflammasome-driven IL-1 beta release | AID 743279 | 360,000 tested, 4.7% active | activity change, % at 57.5 µM | THP-1 LPS/ATP IL-1B secretion, AlphaLISA, 16 h; stronger effect = lower value; in the data active = activity change below about -50%; inconclusive = mostly about -30% to -49%
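Secreted IL-1B measured by AlphaLISA bead assay after 16 h compound exposure of THP-1 cells; compounds (final up to 57.5 uM) added 1 h before LPS (250 ng/mL) and ATP (1.25 mM) stimulation; lower signal means less secretion.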
TDP1 cell CPT – growth inhibition of DT40 Tdp1-/-;hTDP1 cells with camptothecin (screen for TDP1 inhibitors). chicken DT40 Tdp1-/-;hTDP1 cells + 20 nM CPT, ATP luminescence, 48 h. Potency, µM (series often up to 46.2 µM), inactives show top-dose activity change, negative = growth inhibition, most hits filed as inhibitors. 420,000 tested, 12% active. AID 686979; note: potency is the fitted concentration of half-maximal effect; nearly all actives have a fitted effect of over 55% in size
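Chicken DT40 Tdp1-/- cells complemented with human TDP1, 400 cells/well, exposed to compounds plus 20 nM camptothecin for at least 48 h at 37 C; viability read as ATP content by CellTiter-Glo luminescence.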
An asterisk follows results filed as active; ? = inconclusive; nt = no result given; [ ] = remark or other dose. This is one part of a sample in which hits are shown more often than they occur. Unless noted, calls come from the whole dose curve; as a rule, active = well fitted curve in the direction sought with a large enough effect; inconclusive = small, poorly fitted or top-dose-only effect, or another doubt; inactive = no such curve, though single readings can be large; an effect the other way counts as inactive or inconclusive. Unless noted, % is set by controls: 0 for no effect and ±100 for the full control effect.

SMILES | ALOX12 inh | HT1080 IDH1KD tx | TDP1 cell noCPT | HT1080NT lethal | IL1B secr inh | TDP1 cell CPT
COC(=O)c1noc(-c2ccc(Cl)cc2)n1 | -25% | nt | nt | nt | nt | nt
COc1ccc(S(=O)(=O)N2CC[C@H]3NC(=O)N(Cc4ccccc4)C(=O)[C@H]32)cc1 | 9%[176 µM] | nt | nt | nt | nt | nt
COCC(=O)NCc1cccc(C)c1 | 44% | nt | nt | nt | nt | nt
CCC1CN(C(=O)C2CCN(S(=O)(=O)c3c(C)noc3/C=C/c3ccc(C)cc3)CC2)c2cc(C)ccc2O1 (configuration not stated) | -29% | nt | 1% | nt | nt | -28%
C#Cc1ccc([C@H]2C=C(C(=O)N3CCN(Cc4ccc5c(c4)OCO5)CC3)O[C@@H](OCC)[C@@H]2CCCO)cc1 | 1% | -14% | ? | -7% | -50* | ?
Cc1cccc[n+]1Cc1ccccc1 | 16µM* | nt | nt | nt | nt | nt
CCOC(=O)Cc1csc(N/N=C/c2ccccc2)n1 | -12% | -6% | ? | 0% | -2 | ?
COC(=O)CN1C(=O)Nc2ccc(Br)cc2C1c1ccccc1Cl (configuration not stated) | nt | ? | ? | ? | 0 | ?
CCOc1ccc(S(=O)(=O)N2CCN(C(=O)c3ccc(C)c(S(=O)(=O)N4CCOCC4)c3)CC2)cc1 | 249% | -10% | 18µM* | -9% | -4 | 26µM*
CSc1ccc(C(O)c2ncc(-c3cccc(F)c3)[nH]2)cc1 (configuration not stated) | -12% | -13% | ? | 4% | 0 | 15µM*
CCOC(=O)c1cc(C)n(CC2CCC(C(=O)Nc3ccccc3OC)CC2)c1C (configuration not stated) | -21% | nt | ? | nt | nt | 18µM*
C[C@@H](c1ccccc1)N1C[C@H](COCc2ccccc2)Oc2cc(N3CC[C@@H](N(C)C)C3)ccc2S1(=O)=O | ? | ? | ? | ? | 69 | ?
Cc1nn(CC(=O)Nc2ccc3c(c2)nc2n3CCN(CC(C)C)C2)c(=O)c2ccccc12 | -5% | nt | nt | nt | nt | nt
CCOC(=O)C1(CCCc2ccccc2)CCN(C(=O)CCCn2cncn2)CC1 | 1% | -17% | 26µM* | -16% | -8 | ?
CCOC(=O)c1c(C)oc2c1c(C=NCCO)c(O)c1ccccc12 | -4% | 23µM* | ? | ? | -112* | -69%
CCO[C@H]1C[C@@H](O)C12CCN(c1ccc(C#N)cn1)CC2 | 34% | nt | nt | nt | nt | nt
COC(=O)CNC(=O)c1cc(-c2ccc([S+](C)(=O)[O-])cc2)c2cccn2n1 | 0%[6.33 µM] | nt | nt | nt | nt | nt
CCCNC(=O)c1c(N)n(-c2cc(OC)cc(OC)c2)c2nc3ccccc3nc12 | 0% | -25% | ? | -19% | -55* | ?
COC[C@@H]1CN(S(=O)(=O)c2cccc(C)c2)C[C@H]1c1nc(C)no1 | 45µM* | nt | nt | nt | nt | nt
CCn1c(O)c(/C=C2\C=NN=C2c2ccc(C)cc2)sc1=S | ? | 4% | -19% | 13% | -12 | 0%
COc1cc(-c2nnc(-c3ccc(N4CCOCC4)cc3)o2)cc(OC)c1OC | -16% | 11% | 5.8µM* | -17% | ? | 6.5µM*
O=C(CSc1nnc2n(-c3ccccc3)c(=O)c3ccccc3n12)Nc1ccc(Cl)cc1 | -17% | nt | nt | nt | nt | nt
CCOc1ccccc1NC(=O)CSc1nccn1-c1cccc(C)c1 | -23% | nt | 18µM* | nt | nt | 21µM*
O=C(Nc1ccc(S(=O)(=O)N2CCCC2)cc1)c1ccccc1 | -1% | -5% | 23µM* | -13% | -24 | -28%
Cc1cc2c(Nc3ccccc3)ncnc2s1 | ? | 12% | ? | -3% | -24 | -25%
SMILES | ALOX12 inh | HT1080 IDH1KD tx | TDP1 cell noCPT | HT1080NT lethal | IL1B secr inh | TDP1 cell CPT
Cc1ccc(S(=O)(=O)c2ccc([N+](=O)[O-])o2)cc1 | -17% | 2.6µM* | 0.18µM* | 7.3µM* | -100* | 0.033µM*
Cc1cc(SCC(=O)c2ccc3c(c2)OCCO3)nc2ccccc12 | 16µM* | nt | nt | nt | nt | nt
O=C(/C=C/c1ccc(Cl)cc1)NC(=S)Nc1ccc(N2CCOCC2)c(Cl)c1 | -21% | ? | 12µM* | ? | 9 | 12µM*
OC(c1ccc(Cl)c(F)c1)c1ncc(-c2cccc3ccccc23)[nH]1 (configuration not stated) | -25% | ? | ? | ? | -60* | ?
COc1ccc(-c2cc(C(=O)NCC3CCCO3)c3ccccc3n2)cc1 (configuration not stated) | -11% | -1% | ? | 4% | 6 | ?
Cc1ccccc1C(=O)Nc1ccnn1C1CCN(C(=O)CN)CC1 | 47% | nt | nt | nt | nt | nt
COc1ccc(CNC(=O)c2ccc(-c3ccc(F)c(F)c3)c3ccoc23)cc1OC | -24% | -25% | 15µM* | -24% | -12 | 21µM*
O=C(NC1CC1)c1cccc(NC(=O)C2CCC2)c1 | -3% | 14% | 4% | 1% | 7 | 6%
CCCCCCCn1c(N(C)C)nc2c1c(=O)[nH]c(=O)n2C | -3% | nt | nt | nt | nt | nt
COc1ccc(S(=O)(=O)Cc2nnnn2-c2ccc(Cl)c(Cl)c2)cc1 | -78% | nt | nt | nt | nt | nt
COc1ccc(CCNC(=O)C(=O)Nc2ccc3c(c2)OCO3)cc1OC | 7% | -20% | -12% | 1% | 8 | 5%
Cc1ccc(-c2cc(-c3ccc(C)o3)nc(N)c2C#N)cc1 | 1µM* | -5% | ? | -10% | -6 | 15µM*
COC(=O)c1ccc(Cn2c(SCC(=O)NCc3ccccc3)nc3ccccc32)cc1 | ? | nt | 23µM* | nt | nt | 21µM*
Cc1nc2ccccc2c(=O)n1NC(=O)c1c(O)c2c(n(CC(C)C)c1=O)CCCC2 | -19% | ? | 21µM* | 20µM* | -2 | ?
COCCCn1c(C(=O)N2CCOCC2)cc2c(=O)n3cccc(C)c3nc21 | 8% | 5% | -6% | 5% | -4 | 1%
CC(=O)c1cccc(NC(=O)CC(C)c2ccccc2)c1 (configuration not stated) | -3% | nt | nt | nt | nt | nt
Cc1ccc(S(=O)(=O)N2CCC(C(=O)Nc3ccccc3N3CCCC3)CC2)cc1 | ? | -5% | -3% | -12% | -10 | -20%
COc1cccc2c1C(=O)c1c(O)c3c(c(O)c1C2=O)C[C@@](O)(C(=O)CO)C[C@@H]3OC1CC(N)C(O)C(C)O1 (some centres not stated) | ? | 4.6µM* | 0.26µM* | ? | -105* | 0.29µM*
O=[N+]([O-])c1ccc(COc2cccc(CN3CCOCC3)c2)cc1 | 0% | 4% | 23µM* | -2% | -15 | 18µM*
